Assay results: PubChem BioAssay (NCATS)
Records with an inconclusive call do not appear. Active and inactive are the calls of the source. The call rests on the fitted dose curve; in most records, active means well fitted cell-killing curve with a large enough effect; inconclusive means small, poorly fitted or top-dose-only effect, or effect the other way; inactive means no such curve, though single readings can be large or run the other way.

assay: Quantitative High-Throughput drug screen in 47 multiple myeloma cell lines against the NCATS MIPE library collection: KMS12PE_JCRB cell viability assay (AID 1918972); settings: KMS12PE myeloma viability, CellTiter-Glo ATP, 48 h; series mostly up to 45.8 µM; further: nearly all actives have a fitted effect of over 30% in size
Source text: PI: Beverly A. Mock Ph.D.
Laboratory of Cancer Biology and Genetics,
Center for Cancer Research, National Cancer Institute,
National Institute of Health, Bethesda, Maryland
Drug resistance and disease progression are common in multiple myeloma (MM) patients, underscoring the need for new therapeutic combinations. […] We hypothesized that effective combinations would reduce MYC expression and enhance p16 activity. […] These preclinical data identify potentially useful drug combinations for evaluation in drug-resistant MM and reveal potential mechanisms of combined drug sensitivity.
Described herein is the primary MIPE qHTS used to cherrypick compounds. Validated compounds were then further tested for potential synergistic activiy.
[1] Peat TJ, Gaikwad SM, Dubois W, Gyabaah-Kessie N, Zhang S, Gorjifard S, Phyo Z, Andres M, Hughitt VK, Simpson RM, Miller MA, Girvin AT, Taylor A, Williams D, D'Antonio N, Zhang Y, Rajagopalan A, Flietner E, Wilson K, Zhang X, Shinn P, Klumpp-Thomas C, McKnight C, Itkin Z, Chen L, Kazandijian D, Zhang J, Michalowski AM, Simmons JK, Keats J, Thomas CJ, Mock BA. Drug combinations identified by high-throughput screening promote cell cycle transition and upregulate Smad pathways in myeloma. Cancer Lett. 2023 Aug 1;568:216284. doi: 10.1016/j.canlet.2023.216284. Epub 2023 Jun 24. PMID: 37356470; PMCID: PMC10408729.
SEQUENCE No. (e.g., 1, 2, 3, etc.); […] (e.g., Cells, Incubation, Reagent, etc.); VALUE and DESCRIPTION.
1; Cells; 5 uL; white, solid bottom 1536-well Greiner assay plate.
2; Compounds; 23 nL; Kalypsis pin tool (Wako USA) equipped with a 1536-well pin head to transfer to the assay plates.
3; Incubation; 48 hours; 37C incubation.
4; Reagent;5uL; CellTiter Glo (Promega).
5; Detector; 425V; Luminescence; Viewlux PerkinElmer.
NOTES (numbers refer to Sequence numbers above)
1. The cell-based screening methods employed in this study were like those previously published. Briefly, the corresponding myeloma cell lines were screened in 1,536-well plates with 500 cells, 5-uL per well for inhibition of cell viability (assessed by measuring ATP levels with CellTiterGlo).
2. NCATS MIPE 4.0 library of approved and investigational drugs were added using the Kalypsis pin tool. Wells treated with DMSO only for 100% viability and media only wells for 0% viability were used as controls.
3. The assay plates were covered and incubated for 48 hours in a 37C, 5% CO2 incubator with controlled humidity.
4. After 48 hours, CellTilter-GloTM luminescent substrate mix (Promega) reagent was added to the assay plate and plates we incubated for 5 min at room temperature.
5. Signal was measured as median relative luminescence units on a ViewLux (PerkinElmer) multiplate reader.
[1] Heske CM, Davis MI, Baumgart JT, Wilson K, Gormally MV, Chen L, Zhang X, Ceribelli M, Duveau DY, Guha R, Ferrer M, Arnaldez FI, Ji J, Tran HL, Zhang Y, Mendoza A, Helman LJ, Thomas CJ. Matrix Screen Identifies Synergistic Combination of PARP Inhibitors and Nicotinamide Phosphoribosyltransferase (NAMPT) Inhibitors in Ewing Sarcoma. Clin Cancer Res. 2017 Dec 1;23(23):7301-7311. doi: 10.1158/1078-0432.CCR-17-1121. Epub 2017 Sep 12. PMID: 28899971; PMCID: PMC6636827.
Potency means the concentration at half of the fitted maximal effect.

| Compound | Potency |
| --- | --- |
| CC[C@H](C)C(=O)O[C@H]1C[C@H](O)C=C2C=C[C@H](C)[C@H](CC[C@@H](O)C[C@@H](O)CC(=O)O)[C@H]21 | inactive |
| CN(C)CC[C@H](CSc1ccccc1)Nc1ccc(S(=O)(=O)NC(=O)c2ccc(N3CCN(Cc4ccccc4-c4ccc(Cl)cc4)CC3)cc2)cc1[N+](=O)[O-] | 0.0235 µM (active) |
| Cc1[nH]c(C=C2C(=O)Nc3ccc(S(=O)(=O)N(C)c4cccc(Cl)c4)cc32)c(C)c1C(=O)N1CCN(C)CC1 | 7.43 µM (active) |
| OC(c1cc(C(F)(F)F)nc2c(C(F)(F)F)cccc12)C1CCCCN1 (stereo not given) | 20.9 µM (active) |
| NC(=O)c1nnn(Cc2cc(Cl)c(C(=O)c3ccc(Cl)cc3)c(Cl)c2)c1N | 6.62 µM (active) |
| CCC(C)SSc1ncc[nH]1 (stereo not given) | 9.35 µM (active) |
| CCNC(=O)CCCC=CC[C@@H]1[C@H](C=CC(O)CCc2ccccc2)[C@@H](O)C[C@@H]1O (stereo not given in full) | inactive |
| Oc1cc(O)cc(C=Cc2ccc(O)c(O)c2)c1 | 18.7 µM (active) |
| C[C@H](c1ccc(F)cc1CCCC(=O)O)N(c1cc(F)ccc1F)S(=O)(=O)c1ccc(Cl)cc1 | inactive |
| CCC[C@H](N[C@@H](C)C(=O)N1[C@@H]2CCCC[C@H]2C[C@H]1C(=O)O)C(=O)OCC | 6.62 µM (active) |
| O=C(Nc1cccc(Cl)c1)Nc1ncc(CCNc2ncnc3ccsc23)s1 | 0.662 µM (active) |
| CCN(CC)CCCCNc1nc2cc(Cl)c(Cl)cc2nc1-c1ccc(-c2cccs2)s1 | 6.62 µM (active) |
| O=C(O)C1=CC(O)C(O)[C@H](O)C1 (stereo not given in full) | inactive |
| O=c1[nH]nc(OCCCc2ccc(Cl)cc2)c(NCc2cccnc2)c1Br | 2.64 µM (active) |
| COc1ccc(Cn2ccc3ccc(C(=O)NO)cc32)cc1 | 16.6 µM (active) |
| C=C1c2cccc(O)c2C(O)=C2C(=O)[C@@]3(O)C(O)=C(C(N)=O)C(=O)[C@@H](N(C)C)[C@@H]3[C@@H](O)[C@H]12 | inactive |
| O=C(O)c1ccc(O)c2ncc(N3CCOCC3)cc12 | 26.4 µM (active) |
| CCN1CCC(n2cc(CNc3cc(Cl)c4ncc(C#N)c(Nc5ccc(F)c(Cl)c5)c4c3)nn2)CC1 | 8.33 µM (active) |
| C=C1[C@H](n2cnc3c(=O)[nH]c(N)nc32)C[C@H](O)[C@H]1CO | 0.296 µM (active) |
| CC1=C(C(=O)Nc2cc3cn[nH]c3cc2F)C(c2ccc(C(F)(F)F)cc2)CC(=O)N1 (stereo not given) | inactive |

| Compound | Potency |
| --- | --- |
| N#CC(c1ccc(Cl)cc1)c1c(Cl)cc(-n2ncc(=O)[nH]c2=O)cc1Cl (stereo not given) | 13.2 µM (active) |
| CCCCC(C)(C)[C@H](O)C=C[C@H]1[C@H](O)CC(=O)[C@H]1CC=CCCCC(=O)O | inactive |
| Cc1ccc(C2=Nc3ccc(Cl)cc3OC2)cc1 | 4.18 µM (active) |
| O=C(c1ccc(C=Cc2n[nH]c3ccccc23)cc1)N1CCNCC1 | 2.35 µM (active) |
| O=C1CCCC(=O)C1C(=O)c1ccc(C(F)(F)F)cc1[N+](=O)[O-] | inactive |
| COC(=O)N1CCN(Cc2cccc(NC(=O)Nc3ccc(C)nc3)c2F)CC1 | inactive |
| CN(CC=CC#CC(C)(C)C)Cc1cccc2ccccc12 | inactive |
| Fc1ccc(CNc2ncnc3ccc(F)cc23)cc1 | 4.69 µM (active) |
| O=S(=O)(NCCNCC=Cc1ccc(Br)cc1)c1cccc2cnccc12 | 16.6 µM (active) |
| COc1ccc(-c2nc3ccc(C4=NNC(=O)CC4C)cc3[nH]2)cc1 (stereo not given) | inactive |
| CNC(=O)c1cc(COc2nnc(Nc3ccc(Cl)cc3)c3ccoc23)ccn1 | 6.62 µM (active) |
| COc1cc(N2CCN(C)CC2)ccc1Nc1nc(N)c(C(=O)c2c(Cl)cccc2Cl)s1 | 23.5 µM (active) |
| COc1cc2nccc(Oc3ccc(NC(=O)Nc4ccc(F)cc4F)c(F)c3)c2cc1OC | inactive |
| NC(=O)c1ccc(N(C(N)=O)c2c(F)cccc2F)nc1-c1ccc(F)cc1F | inactive |
| c1cc(OCCN2CCCCC2)cc(-c2n[nH]c3ccc(-c4ncn[nH]4)cc23)c1 | 23.5 µM (active) |
| CCCCC[C@H](O)C=C[C@H]1[C@H](O)CC(=O)[C@H]1CC=CCCCC(=O)O | inactive |
| CN[C@@H]1CN(c2ccc3c(=O)c(C(=O)O)cn(-c4nccs4)c3n2)C[C@@H]1OC | inactive |
| NC(=O)c1ncn([C@@H]2O[C@H](CO)[C@@H](O)[C@@H]2O)n1 | inactive |
| CCCCC(C=O)NC(=O)C(CC(C)C)NC(=O)OCc1ccccc1 (stereo not given) | inactive |
| CCCCCCOC(=O)N=C(N)c1ccc(NCc2nc3cc(C(=O)N(CCC(=O)OCC)c4ccccn4)ccc3n2C)cc1 | 18.7 µM (active) |
